# Rows were chosen to be rich in hits. Some 14% of all compounds tested hit in one or more screens of this group.
# CHX counter = Cycloheximide Counterscreen for Small Molecule Inhibitors of Shiga Toxin; hit rate 12% among 300,000; max response, %; AID 2314, 2010; cell reporter, cycloheximide protein synthesis inhibition counterscreen; in the data active = max response mostly above about 13%, no sharp cut-off; inactive = mostly below about 14%; also: read at 38.3 µM for the half of the compounds with a filed dose; 0% is about no effect
# NS1 inh = qHTS Assay for Inhibitors of Influenza NS1 Protein Function. hit rate 0.4% among 270,000. Potency, µM (top dose mostly 46.1 µM), without a hit: top-dose activity, positive = more growth; calls by dose curve; also: potency is read from the fitted curve at half-maximal effect; actives are rising curves; nearly all actives have a fitted effect of over 50% in size
#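 S. cerevisiae expressing influenza A NS1, grown in glucose, washed, then diluted 1:100 into pH 6.0 -URA galactose medium with 23 nl compound. Growth recovery read as OD600; NS1-free strain serves as control.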
# Shiga inhibitor = A qHTS for Small Molecule Inhibitors of Shiga Toxin; Vero cells, Shiga toxin protein synthesis inhibition reporter; inhibition, % at 38.7 µM; hit rate 9.2% among 290,000; in the data active = inhibition mostly above about 28%, no sharp cut-off; inactive = mostly below about 43%; also: 0% is about no effect
# LmPK inhibitor = qHTS Assay for Inhibitors of Leishmania Mexicana Pyruvate Kinase (LmPK). Q27686. purified LmPK, Kinase-Glo ATP luminescence, 1 h. Potency, µM (titrated, usually from 57.5 µM), inactives show at the highest dose activity change, negative = inhibition, actives largely listed as inhibitors. hit rate 0.37% among 290,000. AID 1721, 2009; also: potency is read from the fitted curve at half-maximal effect; % is scaled to controls: 0 for no effect and ±100 for the full control effect
#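 In 50 mM imidazole pH 7.2 with 7 mM MgCl2, LmPK (0.1 nM) turned over PEP (0.5 mM) and ADP (0.1 mM) for 1 h at room temperature. Luciferase read-out of ATP.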
# FBPA Giardia inh = qHTS Assay for Inhibitors of Fructose-1,6-bisphosphate Aldolase from Giardia Lamblia; purified Giardia FBPA; Potency, µM (titrated, usually from 59.6 µM), for inactives: at the highest dose activity, negative = inhibition, usual class: inhibitors; hit rate 0.71% among 290,000; AID 2451, 2010; also: potency is read from the fitted curve at half-maximal effect; % is scaled to controls: 0 for no effect and ±100 for the full control effect; nearly all actives have a fitted effect of over 55% in size
# Target sequence (A8B2U2 whole entry, looked up): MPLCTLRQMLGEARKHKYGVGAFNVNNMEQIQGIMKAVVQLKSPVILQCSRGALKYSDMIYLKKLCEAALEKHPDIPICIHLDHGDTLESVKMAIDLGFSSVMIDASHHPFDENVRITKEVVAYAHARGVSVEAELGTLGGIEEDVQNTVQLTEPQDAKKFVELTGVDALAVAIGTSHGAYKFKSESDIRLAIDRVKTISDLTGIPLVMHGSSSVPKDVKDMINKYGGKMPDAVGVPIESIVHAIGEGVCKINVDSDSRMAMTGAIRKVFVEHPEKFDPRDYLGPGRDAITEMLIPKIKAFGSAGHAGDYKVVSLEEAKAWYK
#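 Giardia FBPA (40 nM reagent) was preincubated 10 min at RT with compound (up to 57.5 uM final), then substrate plus GAPDH/TPI/NAD/arsenate coupling system with diaphorase/resazurin was added; resorufin fluorescence (525/598 nm) was read after 20 min.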
# * = called active by the depositor; ? = inconclusive; . = no result given; [ ] = another dose, or the depositor's remark. Unless noted, calls follow the shape of the dose curve; as a rule, active = well fitted curve in the direction sought with a large enough effect; inconclusive = small, poorly fitted or top-dose-only effect, or another doubt; inactive = no such curve, though single readings can be large; an effect the other way counts as inactive or inconclusive.
SMILES,CHX counter,NS1 inh,Shiga inhibitor,LmPK inhibitor,FBPA Giardia inh
Cc1noc(C)c1C(=O)Nc1ccc2ccccc2c1,21*,-9%,34,1%,.
N=c1ccn2c(n1)O[C@@H]1[C@H](O)[C@H](CO)O[C@@H]12,.,.,.,.,4%
CCOc1ccc(/C=N/NC(=O)Cc2cccs2)cc1,44*,0%,91*,2%,-3%
CCC(=O)Nc1ccc(C(=O)NCc2ccccn2)cc1,-4,0%,3,2%,2%
COCCNC(=O)c1c[nH]c2ccc(S(=O)(=O)Nc3ccc(F)cc3F)cc2c1=O,15*,6%,-10,4%,-3%
O=C1CCC([N+](=O)[O-])C(c2ccccc2F)N1 (stereo unspecified),-3,-1%,-6,-3%,-5%
COCC(=O)N1CCC2(CC1)CN(C(c1ccccc1)c1ccccc1)C2,.,.,.,.,4%
O=C(Nc1ccc(CN2CCCCC2)cc1)c1ccc(Br)o1,31*,3%[9.22 µM],79*,-3%,-24%
O=C(O/N=C1/CCCc2occc21)c1ccccc1,26*,-46%,54*,13µM*,-1%
c1ccc(OCCCc2nc(-c3ccncc3)no2)cc1,-2,-38%,14,-1%,0%
Cc1ccc(-c2nc3ncccc3o2)cc1NC(=O)c1ccco1,.,20%,.,.,.
COc1ccc(Oc2ncc(CN3CCN(c4ccccc4)CC3)s2)cc1,0,-10%,24,6%,0%
Cc1cc(C)c(NC(=O)Cn2nc(-c3ccccc3)nc2-c2ccccc2)c(C)c1,1,-3%,13,1%,5%
CCC(Oc1ccccc1)C(=O)Nc1ccccn1 (stereo unspecified),26*,2%,22,1%,16%
CC(C)(C)C(=O)Nc1nnc(SCc2cccc(F)c2)s1,53*,.,91*,-10%,-6%
O=[N+]([O-])c1cc([N+](=O)[O-])c(Oc2ccc(Br)cc2Br)cc1NN1CCCCC1,-2,-10%,1,-2%,21%
CNC(=S)N1CCN(c2ccc(Cl)c(Cl)c2)CC1,-3,-9%,-6,3%,0%
COc1ccc(OC)c(CNn2c(-c3cccc(C)c3)nc3ccccc3c2=O)c1,-1,-8%,3,3%,-5%
COc1ccc(C2=Nn3c(nnc3-c3ccc(OC)c(OC)c3)SC2)cc1OC,5,.,-5,.,1%
NS(=O)(=O)c1ccc(N=Nc2ccc(O)c(C(=O)O)c2)cc1,.,11%,.,.,.
CCc1ccccc1NC(=O)c1ccc2c(O)c(S(=O)(=O)c3ccc(OC)cc3)c(=O)[nH]c2c1,8,10%,-1,4%,17%
Cc1cc2c(=O)oc(-c3ccccc3Br)nc2s1,-1,-45%,3,0%,3%
Cc1ccsc1C(=O)OCc1csc(-c2ccccc2)n1,26*,-57%,102*,16µM*,0%
O=C(C(c1ccccc1)c1ccccc1)N1CCCc2ccccc21,30*,-9%,119*,5%,0%
O=C1C[C@H]2C(=O)[C@@H]1[C@@H](C(=O)O)[C@H]2C(=O)O,.,-1%,.,.,.
SMILES,CHX counter,NS1 inh,Shiga inhibitor,LmPK inhibitor,FBPA Giardia inh
CC(C)CC(=O)c1c[nH]c(C(=O)O)c1,-2,9%,18,0%,0%
NC(=O)c1ccccc1NC(=O)c1ccc2ccccc2c1,57*,-12%,79*,-10%,-1%
Cc1ccnc(SCC(=O)c2cccs2)n1,38*,13%,84*,2%,1%
CCCOC(=O)c1ccc(NC(=O)CSC2=Nc3ccccc3C3CC=NN23)cc1 (stereo unspecified),5,-1%,-6,12%,2%
N#CCCn1c(=O)c(-c2cccs2)nc2cnc(Oc3ccccc3)nc21,.,.,.,.,-1%
O=C(NC1=NCCS1)Nc1ccccc1,36*,-2%,65*,?,9%
Cc1ccc(NC(=O)C(C)OC(=O)c2ccc(NS(=O)(=O)c3ccc(F)c(F)c3)cc2)cc1 (stereo unspecified),-3,4%,-3,1%,3%
Cc1c(C(=O)OC(C)C)sc(N)c1C(=O)OC(C)C,32*,-4%,107*,4%,-5%
CCc1ccc(C(=O)NCC2COc3ccccc3O2)o1 (stereo unspecified),23*,-16%,57*,1%,0%
COc1cccc(/C=C2\SC(=S)N(CCC(=O)Nc3ccc(O)cc3)C2=O)c1,30*,6%,47*,-8%,-6%
CCn1c2ccccc2c2cc(NC(=O)C(=O)N3CCOCC3)ccc21,35*,0%,86*,-2%,-3%
COC(=O)/C(=C1/Oc2ccc(C(C)(C)C)cc2S1)C(F)(F)F,50*,-9%,10,-7%,0%
COc1ccc(N=c2sc3ccccc3n2C)cc1,41*,4%,50,2%,-8%
CC(C)(C)OC(=O)n1cc(/C=N/NC(=O)c2ccco2)c2ccccc21,37*,0%,68*,-3%,0%
COc1ccc(Nc2nc(-c3sc(C)nc3C)cs2)c(OC)c1,8.8*,-108%,13,0%,3%
CSc1nsc(SCC(=O)Nc2ccc(NC(C)=O)cc2)n1,-4,-1%,38,-2%,9%
N=C1C(c2nc(-c3ccc(Cl)cc3)cs2)=C(O)CN1NC(=O)c1ccc(O)cc1,23*,-4%,25,0%,0%
COc1ccccc1NC(=O)C(=O)/C=C(\O)c1ccccc1,48*,-3%,64*,-2%,?
Cc1cccc(C)c1NC(=O)c1sccc1SCc1cccc(C(F)(F)F)c1,2,-7%,-3,1%,-3%
COc1ccc(OCC(=O)Nc2cccc(-c3nc4ccccc4o3)c2)cc1,45*,16%,123*,3%,-1%
CC1N/C(=C\C(=O)c2ccccc2)N(O)C1(C)C (stereo unspecified),37*,4%,76*,-20%,-11%
COc1ccc(C/C(C)=N/NC(=O)c2cccnc2)cc1,27*,7%,11,-7%,-16%
CCCC(=O)Nc1ccc(NC(=O)c2ccccn2)cn1,23*,-11%,48,?,-10%
N#Cc1ccc(Nc2ccccc2)c(N)c1,4,7%,-9,-4%,-7%
O=C(CCCCl)Nc1nc(-c2ccc3c(c2)OCCO3)cs1,31*,-9%,70*,9%,-16%
Cc1ncc(CSc2ccc(Cl)cc2)c(CO)c1O,-4,0%,3,-6%,3%

# Assay outcomes from PubChem BioAssay.
